From PubChem
The entries come from a sample that favours hits as a whole.
ClpP mod = qHTS Assay for Activators of ClpP; purified B. subtilis ClpP, FRET peptide cleavage, 20 min; Potency, µM (doses to about 57.5 µM), without a hit: top-dose activity change, negative = active; ATP-dependent Clp protease proteolytic subunit (Bacillus subtilis (strain 168)), P80244; hit rate 1.9% among 340,000; active = well fitted falling curve with a large enough effect; inconclusive = small, poorly fitted or top-dose-only effect; inactive = no such curve, though single readings can be large or run the other way; also: potency is read from the fitted curve at half-maximal effect; the source files actives as falling curves though it sought activators and does not explain the sign; nearly all actives have a fitted effect of over 65% in size
Target sequence (P80244 whole entry, looked up): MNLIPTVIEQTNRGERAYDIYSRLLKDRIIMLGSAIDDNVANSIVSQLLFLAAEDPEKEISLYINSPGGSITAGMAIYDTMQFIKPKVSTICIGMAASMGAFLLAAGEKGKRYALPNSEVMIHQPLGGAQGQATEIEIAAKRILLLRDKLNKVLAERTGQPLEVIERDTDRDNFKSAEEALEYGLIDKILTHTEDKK
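FRET quenching reversal measured ClpP activation: 10 microg/mL B. subtilis ClpP at pH 8 with the FRET-FV decapeptide, read at 430 nm after 320 nm excitation. The 20-min minus 0-min signal was scaled between DMSO/no-enzyme wells and ADEP (5.8 microM final).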
Menin-MLL TR inh = inhibitors of human menin-MLL interaction, mutant MLL peptide; AID 1768; O00255; hit rate 0.23% among 270,000; Potency, µM (series often up to 61.6 µM), without a hit: at the top dose FP activity change, negative = inhibition, most hits filed as inhibitors; Menin + Texas Red MLL mutant peptide, fluorescence polarization; active = well fitted inhibition curve with a large enough effect in the polarisation, with a control signal flat, not every such curve was filed as active; inconclusive = small, poorly fitted or top-dose-only effect, or effect the other way, or a change in a side signal; inactive = no such curve, though single readings can be large or run the other way; the % refers to the polarisation; also: potency is read from the fitted curve at half-maximal effect; % of control where 0% means no effect
p53 reactivation = restores transcriptional activity of mutant p53. Potency, µM (highest dose often 92.2 µM), for inactives: top-dose activity change, positive = activation, usual class: activators. H1299 p53-A138V BP100-luciferase reporter, luminescence, 24 h. hit rate 0.063% among 320,000; active = well fitted activation curve with a large enough effect; inconclusive = small, poorly fitted or top-dose-only effect; inactive = no such curve, though single readings can be large or run the other way; also: potency is read from the fitted curve at half-maximal effect; % of control where 0% means no effect; nearly all actives have a fitted effect of over 45% in size
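p53-null H1299 cells stably carrying temperature-sensitive p53-A138V and a BP100-luciferase reporter were pinned with compounds (4-point, 1:5 series) and held 24 hrs at 37 deg C. Luminescence was read 10 min after detection reagent.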
MLL CXXC-DNA inh = inhibitors of human MLL CXXC domain-DNA interaction. Q03164. MLL-CXXC / FITC-HOXA9 DNA fluorescence polarization. Potency, µM (series often up to 115 µM), for the others: at the top dose activity change, negative = inhibition, actives largely listed as inhibitors. hit rate 0.037% among 290,000; active = well fitted inhibition curve with a large enough effect in the polarisation, with a control signal flat, not every such curve was filed as active; inconclusive = small, poorly fitted or top-dose-only effect, or effect the other way, or a change in a side signal; inactive = no such curve, though single readings can be large or run the other way; the % refers to the polarisation; also: potency is read from the fitted curve at half-maximal effect
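Purified MLL-CXXC (added from a 7 uM solution) was preincubated 5 min at ambient with pinned compounds in 50 mM Tris-HCl pH 7.5, 50 mM NaCl, 1 mM DTT, 0.05% BSA. Fluorescein-labeled HOX-A9 DNA (50 nM solution) followed, 30 min, then polarization read.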
Menin-MLL FL inh = inhibitors of human menin-MLL interaction, wild-type MLL peptide; Fluorescence polarization, fluorescein-MLL peptide displacement from menin; AID 1766; 290,000 tested, under 10 active; FP activity change, % at 61.4 µM; active = well fitted curve in the direction sought with a large enough effect in the polarisation, not every such curve was filed as active; inconclusive = small, poorly fitted or top-dose-only effect, or effect the other way, or a change in a side signal; inactive = no such curve, though single readings can be large or run the other way; the % refers to the polarisation; also: % of control where 0% means no effect
Numbers without * were called inactive; ? = inconclusive; · = no result shown; [ ] = another dose, or the depositor's remark.

SMILES	ClpP mod	Menin-MLL TR inh	p53 reactivation	MLL CXXC-DNA inh	Menin-MLL FL inh
Cc1ccccc1CCNC(=O)c1cc(C2CC2)nc2c1cnn2C(C)C	3%	·	-5%	·	·
Cc1ccc(-c2ccc(CCC(=O)O)n2Cc2ccco2)cc1	32µM*	10%	-2%	0%	5
CCCOC(=O)N1CCN(/[N+]([O-])=N/Oc2ccc([N+](=O)[O-])cc2[N+](=O)[O-])CC1	·	8%	·	·	-10
Cn1c(C(=O)NCCCN2CCN(c3ccccc3F)CC2)cc2c(=O)[nH]c3ccccc3c21	32µM*	-15%	8%	16%	0
O=C(NNC(=O)c1cc2cc3ccccc3nc2s1)c1cccc(Cl)c1	-10%	?	-4%	12%	6
c1nc2sc3c(c2c2nnnn12)CCCC3	16µM*	4%	0%	1%	2
CN(Cc1ccc(Cl)cc1Cl)C(=O)CN1C(=O)NC2(CCCC2)C1=O	25µM*	·	-2%	·	·
O=C(CCS(=O)(=O)c1nc(-c2cccs2)cc(C(F)(F)F)n1)Nc1cccc(O)c1	4%	·	·	·	·
CCC1CCCN1Cn1cnc2c([nH]c3ccc(C)cc32)c1=O (stereo not given)	28µM*	-2%	7%	-3%	2
O=C(Nc1cccc(C(F)(F)F)c1)c1cccnc1NCCO	·	2%	·	12%	-6
CCc1cccc(C)c1NC(=O)Cn1c(=O)cc(C(F)(F)F)c2c(C)nn(C)c21	-14%	·	·	·	·
O=C(CSc1ccc(Cl)cc1)Nc1cccc(-c2nc3ccccc3[nH]2)c1	13µM*	-15%	?	43%	3
N#Cc1ccc(S(=O)(=O)N2CCC(Oc3cccc(C(F)(F)F)c3)CC2)cc1	-2%	·	·	·	·
Cc1ccc(OCC(=O)Nc2ccc3nc(SCC(=O)N4CCOCC4)sc3c2)cc1C	-2%	·	·	·	·
Cc1ccc(S(=O)(=O)c2c(N)n(NC(=O)c3ccccc3C)c3nc4ccccc4nc23)cc1	32µM*	?	0%	14%	0
Cc1nn(C(C)(C)C)c(OC(=O)c2ccc3c(c2)OCO3)c1S(=O)(=O)c1ccccc1	?	?	1%	2%	0
COc1ccc(C2Nc3ccccc3C(=O)N2c2cccc3ccccc23)cc1COc1c(C)cccc1C (stereo not given)	5%	·	·	·	·
Cc1ccc(CN(Cc2cc3cc4c(cc3[nH]c2=O)OCCO4)Cc2nnnn2Cc2ccco2)cc1	32µM*	?	-4%	11%	?
N#Cc1nc(-c2ccc(OCc3ccc(Cl)cc3)cc2)oc1N1CCCCC1	4%	·	·	·	·
COC(=O)c1ccccc1NC(=O)c1cn(-c2ccc(C)c(C)c2)c(=O)c2ccccc12	?	-5%	-6%	4%	4
CCN1c2ccccc2-c2nc3ccccc3n2C1c1cccnc1 (stereo not given)	32µM*	-7%	-27%	-1%	0
COC(=O)C/C=C\[C@@H](C)[C@@H](/C=N\O[C@@H](C)c1cc(-c2c(C)cc(C)cc2C)no1)OC	·	-11%[11.7 µM]	·	·	0[11.7 µM]
CC1CC(C)CN(CCCNC(=O)c2cc3c(=O)[nH]c4ccccc4c3n2C)C1 (stereo not given)	4%	-3%	24%	-7%	-10
COc1ccc(/C=C/C(=O)OCC(=O)Nc2ccc(C)cc2)cc1S(=O)(=O)N1CCOCC1	7.9µM*	14%	16%	3%	6
COc1cc(-c2nnc(-c3cccs3)o2)cc(OC)c1OC	?	-1%	3%	-3%	0
SMILES	ClpP mod	Menin-MLL TR inh	p53 reactivation	MLL CXXC-DNA inh	Menin-MLL FL inh
Cc1[nH]c2ccccc2c1C(=O)COC(=O)c1ccccc1SCC(=O)N1CCCC1	0%	·	·	·	·
Cc1ccc(S(=O)(=O)c2c(N)n(CCN3CCOCC3)c3nc4ccccc4nc23)cc1C	28µM*	-2%	2%	2%	4
N#Cc1c(-c2ccc(F)cc2)cc(-c2cccnc2)nc1N	?	4%	1%	5%	2
CC(=O)Nc1nonc1-c1nc2ccccc2n1Cc1ccccc1Br	25µM*	·	·	·	·
Fc1ccc(N/N=C/c2ccc(N3CCOCC3)cc2)c(F)c1	35µM*	?	10%	-3%	-4
O=S(=O)(Nc1ccc(-c2cn3ccccc3n2)cc1)c1ccccc1	-28%	·	6%	6%	3
O=C1NC(=O)c2cc(NC(=O)C3CCCO3)ccc21 (stereo not given)	28µM*	0%	5%	-1%	1
Cc1ccc(C(=O)Nn2c(N)c(S(=O)(=O)c3ccc(C)cc3)c3nc4ccccc4nc32)cc1	28µM*	?	-3%	20%	0
O=C(NCCc1ccccc1)c1oc2ccccc2c1COc1ccccc1	0%	12%	?	-3%	4
O=C(COc1ccc2c3c(c(=O)oc2c1)CCC3)NCC(O)c1ccccc1 (stereo not given)	?	-1%	4%	1%	-7
Cc1cc(C)n2nc(SCC(=O)N3CCCC3)nc2n1	1%	·	6%	·	·
COC(=O)c1nn(-c2ccc3c(c2)CCN3C(C)=O)cc1O	7.1µM*	-14%	-8%	-9%	-1
Cc1ccccc1CS(=O)(=O)Cc1ccc(C(=O)NCCc2ccc(Cl)cc2)o1	1%	·	·	·	·
O=C(NCCc1ccccc1)c1ccc(CSc2nc3ccncc3n2Cc2ccc(F)cc2)cc1	-17%	·	·	·	·
COc1ccc(-c2sc3ccc(OC)cc3c2-c2ccc(OCCN3CCOCC3)cc2)cc1	16µM*	·	-9%	·	·
Cc1ccc(NC(=O)Cn2c(=O)n(Cc3nc(C)no3)c(=O)c3cc4c(cc32)OCO4)c(C)c1	22µM*	·	·	·	·
C#CCSc1nnc(-c2cccc3ccccc23)o1	32µM*	·	·	·	·
COC(=O)C(Cc1ccccc1)NS(=O)(=O)c1cc(Br)ccc1Br (stereo not given)	·	?	·	·	-4
CCOC(=O)C1=C(C)OC(N)=C(C#N)C1c1cc2cc(C)ccc2nc1N1CCCCC1 (stereo not given)	28µM*	-11%	14%	-10%	?
CCOC(=O)C1CCN(CC(=O)Nc2c(C(=O)OC)[nH]c3ccc(Cl)cc23)CC1	28µM*	25%	-12%	2%	1
CCOc1ccc(NC(=O)c2ccco2)c([N+](=O)[O-])c1	1%	11%	4.5µM*	19%	-1
O=C(Nc1nnc(Cc2ccccc2)s1)C1CCN(C(=O)c2cccs2)CC1	-2%	·	·	·	·
CCOC(=O)C1CCN(C(=O)C2COc3ccccc3C2)CC1 (stereo not given)	-17%	·	·	·	·
COc1ccc(-c2nnc(NC(=O)C3CCCO3)s2)cc1 (stereo not given)	13µM*	-19%	24%	-6%	1
NS(=O)(=O)c1nn2cc(-c3ccccc3)nc2s1	·	53%	·	·	-4
COc1ccc(-c2cc(=S)ss2)cc1	·	?	·	0%	-4
CC(C)CCNC(=O)C1CCN(S(=O)(=O)c2ccc(-n3cnnn3)cc2)CC1	32µM*	-12%	-6%	2%	-1
